The source of these data is PubChem BioAssay (NCATS).

Test [1] has as its target Glucocorticoid receptor (Homo sapiens) (UniProt P04150). Briefly: GR-GFP Redistribution (AID 450;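 active means compounds whose dose series gives a full or clear partial fitted curve of increased nuclear translocation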; further: potency means the concentration at half of the fitted maximal effect).
The target is the same in test [2]. Briefly: GR-EFC Redistribution (AID 451; calls by dose curve; further: potency means the concentration at half of the fitted maximal effect). The following applies: CHO-K1 GR-EFC translocation, beta-gal luminescence, 2 h. The essentials:
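CHO-K1 cells expressing nuclear EA and GR-ED fragments of b-gal; compounds titrated up to 46 uM final, 2 h at 37 C. GR nuclear translocation read as complemented b-gal luminescence after 1 h RT detection.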

Test [3] addresses Mitogen-activated protein kinase 10 (Mus musculus) (UniProt Q61831). In words: JNK3 AlphaScreen Assay (AID 530; active means well fitted curve in either direction with a large enough effect, not every such curve was filed as active;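 further: kinase came from lysate of stimulated human HepG2 cells; signal reports phosphorylation of biotinylated GST-cJun 1-79 at Ser73 with 10 µM ATP; series mostly up to about 57 µM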). The essentials:
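qHTS format: compounds tested as titrations against IL-1beta/TNF-alpha-activated HepG2 lysate JNK3 with biotin-GST-cJun substrate and 10 uM ATP at room temperature. Loss of anti-phospho-cJun AlphaScreen signal indicates inhibition.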
Background: Alpha assays give light when donor and acceptor beads are brought close together.

The target of test [4] is 3',5'-cyclic-AMP phosphodiesterase 4B (Homo sapiens) (UniProt Q07343). In words: qHTS Assay for Inhibitors of PDE-IV (AID 607; active means well fitted activation curve with a large enough effect in the main read-out, with a control signal flat, not every such curve was filed as active). The essentials:
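Live HEK293 cells with a modified cyclic nucleotide-gated (CNG) channel report intracellular cAMP via membrane-potential dye fluorescence (ex 535/em 590 nm). Endogenous PDE-IV was targeted. Compounds were tested at up to 22.9 uM final; RO 20-1724 100 uM served as control.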
A general note: In qHTS, concentration-response curves come from the screen itself.

For test [5], the target named is Cytochrome P450 2C9 (Homo sapiens) (UniProt P11712). In words: qHTS Assay for Inhibitors and Substrates of Cytochrome P450 2C9 (AID 883). Further: nearly all actives have a fitted effect of over 60% in size. Further: potency means the concentration at half of the fitted maximal effect. In outline:
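Signal: luciferase luminescence reporting luciferin produced by CYP2C9. Conditions: 10nM enzyme, Luciferin-H 100uM at KM, 25mM KPO4, 37C, 60 min NADPH-driven reaction. Reference: 57uM sulphaphenazole as 100% inhibition.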

The target of test [6] is Cytochrome P450 2D6 (Homo sapiens) (UniProt P10635). In words: qHTS Assay for Inhibitors and Substrates of Cytochrome P450 2D6 (AID 891). Further: nearly all actives have a fitted effect of over 60% in size. Further: potency means the concentration at half of the fitted maximal effect. The essentials: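 Human CYP2D6 (5 nM) with 30 uM Luciferin-ME EGE (at Km) in 100 mM KPO4, compound preincubated 10 min, then NADPH regeneration system for 60 min at room temperature. Luciferin read by luminescence; normalized to 1.43 uM quinidine.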
Cytochrome P450 2D6 (Homo sapiens), sequence (P10635 whole entry, looked up): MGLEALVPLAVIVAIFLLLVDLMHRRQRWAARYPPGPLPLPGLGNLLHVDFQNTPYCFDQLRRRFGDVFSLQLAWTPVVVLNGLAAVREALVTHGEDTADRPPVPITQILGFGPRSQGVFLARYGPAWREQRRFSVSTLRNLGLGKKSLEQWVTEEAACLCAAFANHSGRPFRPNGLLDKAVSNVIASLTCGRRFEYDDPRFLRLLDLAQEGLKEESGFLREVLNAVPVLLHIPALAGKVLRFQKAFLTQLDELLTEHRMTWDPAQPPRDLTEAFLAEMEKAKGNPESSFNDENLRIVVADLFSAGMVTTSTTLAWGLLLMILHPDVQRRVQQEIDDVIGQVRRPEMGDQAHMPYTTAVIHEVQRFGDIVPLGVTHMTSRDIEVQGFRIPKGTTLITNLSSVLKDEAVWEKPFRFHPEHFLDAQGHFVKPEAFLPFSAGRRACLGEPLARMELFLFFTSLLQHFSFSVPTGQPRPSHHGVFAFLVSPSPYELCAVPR

Test [7] has as its target Cytochrome P450 2C19 (Homo sapiens) (UniProt P33261). Briefly: qHTS Assay for Inhibitors and Substrates of Cytochrome P450 2C19 (AID 899). Further: nearly all actives have a fitted effect of over 60% in size. Further: potency means the concentration at half of the fitted maximal effect. In outline:
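Signal comes from luciferase acting on luciferin released by CYP2C19-mediated hydroxylation of Luciferin-H EGE, 10uM (KM). Assay mix: 5nM enzyme, 50mM KPO4; 60 min at 37C with NADPH regeneration. Data normalized against 57uM ketoconazole.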

The target in test [8] is Ubiquitin carboxyl-terminal hydrolase 1 (Homo sapiens) (UniProt O94782). In words: Inhibitors of USP1/UAF1: Pilot qHTS (AID 504865). Further: potency means the concentration at half of the fitted maximal effect; nearly all actives have a fitted effect of over 35% in size. The essentials:
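Deubiquitinase activity followed as kinetic rhodamine fluorescence release from 150 nM Ub-Rho. 1 nM USP1/UAF1 with compound, after 15 min room-temperature preincubation, in HEPES pH 7.8 buffer containing TCEP, EDTA, BSA and Tween-20.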

Unmarked numbers belong to inactive results. Inconclusive results are not listed. Calls of active or inactive are those of the source. Unless noted, the call rests on the fitted dose curve; in most records, active means well fitted curve in the direction sought with a large enough effect; inconclusive means small, poorly fitted or top-dose-only effect, or another doubt; inactive means no such curve, though single readings can be large; an effect the other way counts as inactive or inconclusive.

Cytochrome P450 2C19 (Homo sapiens), sequence (P33261 whole entry, looked up): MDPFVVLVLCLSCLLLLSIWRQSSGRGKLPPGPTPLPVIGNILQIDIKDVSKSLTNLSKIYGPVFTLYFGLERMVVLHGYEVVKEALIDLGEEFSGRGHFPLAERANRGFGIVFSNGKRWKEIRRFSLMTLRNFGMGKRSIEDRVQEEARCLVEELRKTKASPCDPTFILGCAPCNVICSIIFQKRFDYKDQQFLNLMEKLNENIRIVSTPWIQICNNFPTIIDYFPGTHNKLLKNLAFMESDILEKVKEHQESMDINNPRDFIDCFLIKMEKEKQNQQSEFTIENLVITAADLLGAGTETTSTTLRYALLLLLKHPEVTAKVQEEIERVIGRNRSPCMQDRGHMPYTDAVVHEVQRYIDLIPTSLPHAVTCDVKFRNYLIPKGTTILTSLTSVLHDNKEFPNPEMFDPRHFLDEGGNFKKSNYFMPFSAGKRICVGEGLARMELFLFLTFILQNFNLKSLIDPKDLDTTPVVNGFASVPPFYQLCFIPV
3',5'-cyclic-AMP phosphodiesterase 4B (Homo sapiens), sequence (Q07343 whole entry, looked up): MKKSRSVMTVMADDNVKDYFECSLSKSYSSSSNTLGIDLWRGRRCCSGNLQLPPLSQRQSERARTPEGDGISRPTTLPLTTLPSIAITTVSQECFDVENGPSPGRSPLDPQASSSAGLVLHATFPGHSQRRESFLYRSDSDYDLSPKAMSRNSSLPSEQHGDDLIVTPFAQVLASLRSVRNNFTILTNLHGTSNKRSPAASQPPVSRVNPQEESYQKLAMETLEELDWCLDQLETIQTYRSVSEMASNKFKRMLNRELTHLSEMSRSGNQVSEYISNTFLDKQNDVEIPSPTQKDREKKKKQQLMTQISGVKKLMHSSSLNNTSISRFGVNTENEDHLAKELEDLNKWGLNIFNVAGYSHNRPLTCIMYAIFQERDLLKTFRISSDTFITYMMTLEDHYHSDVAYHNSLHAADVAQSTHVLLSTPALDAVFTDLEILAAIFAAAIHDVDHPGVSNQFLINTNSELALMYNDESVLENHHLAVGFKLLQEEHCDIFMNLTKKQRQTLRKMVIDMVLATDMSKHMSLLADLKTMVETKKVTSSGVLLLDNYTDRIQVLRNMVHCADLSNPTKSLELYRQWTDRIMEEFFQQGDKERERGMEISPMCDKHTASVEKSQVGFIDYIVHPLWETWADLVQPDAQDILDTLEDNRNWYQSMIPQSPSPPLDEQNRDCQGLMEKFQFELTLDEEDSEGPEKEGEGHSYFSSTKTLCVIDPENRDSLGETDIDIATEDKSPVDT
Cytochrome P450 2C9 (Homo sapiens), sequence (P11712 whole entry, looked up): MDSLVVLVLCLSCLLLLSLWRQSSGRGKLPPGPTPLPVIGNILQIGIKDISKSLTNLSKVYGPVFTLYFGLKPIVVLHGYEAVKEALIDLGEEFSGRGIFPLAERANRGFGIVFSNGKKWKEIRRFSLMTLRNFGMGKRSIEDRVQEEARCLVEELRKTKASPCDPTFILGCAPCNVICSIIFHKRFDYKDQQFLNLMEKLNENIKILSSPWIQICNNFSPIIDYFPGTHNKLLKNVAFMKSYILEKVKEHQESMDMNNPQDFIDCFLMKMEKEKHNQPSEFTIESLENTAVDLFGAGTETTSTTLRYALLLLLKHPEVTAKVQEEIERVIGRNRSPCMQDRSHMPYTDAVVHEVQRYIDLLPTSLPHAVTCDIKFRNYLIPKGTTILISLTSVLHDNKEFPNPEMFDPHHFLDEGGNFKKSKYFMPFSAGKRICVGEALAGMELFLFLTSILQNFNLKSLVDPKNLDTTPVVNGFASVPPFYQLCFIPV
Glucocorticoid receptor (Homo sapiens), sequence (P04150 whole entry, looked up): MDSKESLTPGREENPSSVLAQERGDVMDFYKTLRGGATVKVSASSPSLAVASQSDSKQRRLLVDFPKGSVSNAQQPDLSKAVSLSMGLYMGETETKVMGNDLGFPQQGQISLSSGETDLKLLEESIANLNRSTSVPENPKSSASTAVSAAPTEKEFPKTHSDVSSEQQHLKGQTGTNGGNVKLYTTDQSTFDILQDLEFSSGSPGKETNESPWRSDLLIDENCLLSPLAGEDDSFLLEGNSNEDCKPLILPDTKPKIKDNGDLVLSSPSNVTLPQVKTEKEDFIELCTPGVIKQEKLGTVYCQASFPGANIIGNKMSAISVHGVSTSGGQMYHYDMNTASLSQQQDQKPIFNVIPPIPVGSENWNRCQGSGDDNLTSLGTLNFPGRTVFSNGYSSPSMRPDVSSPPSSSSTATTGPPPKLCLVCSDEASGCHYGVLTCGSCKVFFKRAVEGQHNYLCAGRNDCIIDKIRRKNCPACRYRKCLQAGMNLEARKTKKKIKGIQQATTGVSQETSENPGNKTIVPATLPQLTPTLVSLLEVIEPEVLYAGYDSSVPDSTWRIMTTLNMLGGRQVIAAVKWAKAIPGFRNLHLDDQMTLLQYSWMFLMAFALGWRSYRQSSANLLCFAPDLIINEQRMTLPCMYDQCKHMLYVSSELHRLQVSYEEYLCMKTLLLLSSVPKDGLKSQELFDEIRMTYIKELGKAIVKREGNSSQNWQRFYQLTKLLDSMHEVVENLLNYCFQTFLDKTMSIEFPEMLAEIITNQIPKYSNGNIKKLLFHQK
Ubiquitin carboxyl-terminal hydrolase 1 (Homo sapiens), sequence (O94782 whole entry, looked up): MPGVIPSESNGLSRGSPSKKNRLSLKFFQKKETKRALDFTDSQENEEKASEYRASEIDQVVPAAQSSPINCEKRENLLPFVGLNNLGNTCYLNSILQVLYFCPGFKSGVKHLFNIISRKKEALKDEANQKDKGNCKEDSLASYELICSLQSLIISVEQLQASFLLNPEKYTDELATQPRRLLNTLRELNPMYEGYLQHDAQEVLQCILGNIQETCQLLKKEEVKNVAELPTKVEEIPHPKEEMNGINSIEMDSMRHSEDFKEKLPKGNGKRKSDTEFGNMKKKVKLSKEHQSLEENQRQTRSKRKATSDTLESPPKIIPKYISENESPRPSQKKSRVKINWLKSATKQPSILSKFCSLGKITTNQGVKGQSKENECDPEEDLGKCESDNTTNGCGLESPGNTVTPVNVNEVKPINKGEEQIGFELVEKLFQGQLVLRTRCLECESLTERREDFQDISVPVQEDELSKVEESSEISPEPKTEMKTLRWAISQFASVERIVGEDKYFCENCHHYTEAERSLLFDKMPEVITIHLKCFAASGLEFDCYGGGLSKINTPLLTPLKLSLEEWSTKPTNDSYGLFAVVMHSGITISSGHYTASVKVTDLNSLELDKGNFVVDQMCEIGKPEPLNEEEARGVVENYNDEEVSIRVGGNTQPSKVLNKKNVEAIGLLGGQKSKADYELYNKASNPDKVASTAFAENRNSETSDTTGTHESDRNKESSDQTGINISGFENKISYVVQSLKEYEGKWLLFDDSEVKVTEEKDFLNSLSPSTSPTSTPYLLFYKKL

For `Cc1ccccc1N1C(=O)CC(Sc2nnc(-c3ccccc3)o2)C1=O` (configuration not stated), the Potency in test [1] was above 20.6 µM.

For `C=CCn1c(SCC(=O)c2ccc(NS(=O)(=O)c3ccccc3)cc2)nnc1-c1cccs1`, the Potency in test [1] is above 20.6 µM.

`CC(C)C[C@@H](CC(=O)N[C@@H](CCC(=O)O)CC(=O)O)NC(=O)[C@@H]1CCCC[C@H]1NC(=O)C[C@@H](NC(=O)C[C@H](Cc1ccccc1)NC(=O)[C@@H]1CNCC[C@H]1N)C(C)C`: in test [2], the Potency was above 46 µM. In addition, the Potency entry in test [3], in test [4], in test [5], in test [6] and in test [7] was “inactive” each time.

Consider `CCCC[C@H](CC)CN=C(N)NC(N)=NCCCCCCN=C(N)NC(N)=NC[C@@H](CC)CCCC`, for which the Potency in test [1] is above 20.6 µM; in test [2], above 20.6 µM; in test [6], 3.16 µM (active); in test [8], 28.2 µM (active). Also, the Potency result in test [3] and in test [4] was “inactive” each time.

As for `CC(C)C1=CC2=CC[C@H]3[C@@](C)(CCC[C@]3(C)C(=O)O)[C@@H]2CC1`, the Potency is above 46 µM in test [1], above 46 µM in test [2], 12.6 µM (active) in test [5] and 25.1 µM (active) in test [7]. In addition, the Potency entry in test [3], in test [4] and in test [6] was “inactive” each time.

In the case of `CC(C)[C@@H](CC(=O)N[C@@H]1CCCC[C@H]1C(=O)N[C@H](CC(=O)N[C@@H](CCC(=O)O)CC(=O)O)Cc1ccccc1)NC(=O)C[C@H](Cc1ccccc1)NC(=O)[C@@H]1CCCC[C@H]1N`, the Potency in test [2] is above 46 µM. Also, the Potency result in test [3], in test [4], in test [5], in test [6] and in test [7] was “inactive” throughout.
